# Assay outcomes (PubChem)
# Compounds with a hit are over-represented: about 12% of the library has one in this group of screens.
# G9a block: qHTS Assay for Inhibitors of Histone Lysine Methyltransferase G9a. Histone-lysine N-methyltransferase EHMT2 (Homo sapiens), Q96KQ7. AID 504332, 2011. G9a H3K9 monomethylation, AlphaScreen, 2 h. hit rate 8.8% among 350,000. Potency, µM (top dose mostly 102 µM), without a hit: at the top dose activity, negative = inhibition, actives largely listed as inhibitors; also: potency is read from the fitted curve at half-maximal effect; % is scaled to controls: 0 for no effect and ±100 for the full control effect; nearly all actives have a fitted effect of over 75% in size
#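 Compounds were preincubated with 20 nM G9a for 15 min, after which biotinylated H3K9 peptide (500 nM) and SAM (20 uM) started a 2 h room-temperature reaction. Monomethylated product was quantified by antibody-based AlphaScreen chemiluminescence.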
# HP1b binding inh: HTS for Inhibitors of HP1-beta Chromodomain Interactions with Methylated Histone Tails; AlphaScreen HP1-beta / biotin-H3K9me3 peptide binding; Potency, µM (highest dose often 114 µM), without a hit: top-dose activity change, negative = inhibition, actives largely listed as inhibitors; hit rate 0.56% among 390,000; AID 540317, 2011; also: potency is read from the fitted curve at half-maximal effect; nearly all actives have a fitted effect of over 70% in size
#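 Compound inhibition of the preformed complex between 50 nM HP1-beta and 50 nM biotinylated H3K9me3 peptide was read by AlphaScreen. Buffer was PBS pH 7.4 with 0.01% Tween-20. Incubations ran 30 min at room temperature, with 10 ug/mL donor/acceptor beads.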
# JMJD2A Tudor inh: qHTS Assay for Inhibitors of JMJD2A-Tudor Domain; AlphaScreen JMJD2A-Tudor / H3K4me3 peptide binding; hit rate 4.4% among 390,000; Lysine-specific demethylase 4A (Homo sapiens), O75164; Potency, µM (highest dose often 114 µM), for the others: at the highest dose activity change, negative = inhibition, usual class: inhibitors; also: potency is read from the fitted curve at half-maximal effect; % is scaled to controls: 0 for no effect and ±100 for the full control effect; nearly all actives have a fitted effect of over 50% in size
# PLK1 PBD inh: qHTS for Inhibitors of PLK1-PDB (polo-like kinase 1 - polo-box domain): Primary Screen; Serine/threonine-protein kinase PLK1 (Homo sapiens), P53350; Plk1 PBD binding of FITC phosphopeptide, fluorescence polarization; Potency, µM, for the others: max response, negative = inhibition, most hits filed as inhibitors; hit rate 2.8% among 360,000; also: potency is read from the fitted curve at half-maximal effect; series mostly up to about 57 µM; % is scaled to controls: 0 for no effect and ±100 for the full control effect; nearly all actives have a fitted effect of over 65% in size
# PI5P4K alpha inh: qHTS for Inhibitors of phosphatidylinositol 5-phosphate 4-kinase (PI5P4K) | max response, % | PI5P4Kalpha enzyme, ADP-Glo luminescence, 60 min; active compounds read low | hit rate 1.2% among 330,000 | Phosphatidylinositol 5-phosphate 4-kinase type-2 alpha (Homo sapiens), P48426; active = max response of -50% or lower; inconclusive = between -30% and -50%; inactive = -30% or higher; also: value at the top dose of about 77 µM; % is scaled to controls: 0 for no effect and ±100 for the full control effect
#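 Reactions run in 0.038 M HEPES pH 7.4, 0.28 mM EGTA, 0.1% CHAPS and 5% DMSO, with PI5P4Kalpha, substrate, compound and 5 microM ATP final, one hour at room temperature. Readout is ADP-Glo luminescence.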
# BAZ2B block: qHTS Assay for Inhibitors of BAZ2B. AlphaScreen BAZ2B-H3K14Ac peptide displacement. AID 504333, 2011. Potency, µM (doses to about 114 µM), for inactives: at the highest dose activity change, negative = inhibition, actives largely listed as inhibitors. hit rate 4.4% among 360,000; also: potency is read from the fitted curve at half-maximal effect; % is scaled to controls: 0 for no effect and ±100 for the full control effect; nearly all actives have a fitted effect of over 60% in size
# Target sequence (Q9UIF8 whole entry, looked up): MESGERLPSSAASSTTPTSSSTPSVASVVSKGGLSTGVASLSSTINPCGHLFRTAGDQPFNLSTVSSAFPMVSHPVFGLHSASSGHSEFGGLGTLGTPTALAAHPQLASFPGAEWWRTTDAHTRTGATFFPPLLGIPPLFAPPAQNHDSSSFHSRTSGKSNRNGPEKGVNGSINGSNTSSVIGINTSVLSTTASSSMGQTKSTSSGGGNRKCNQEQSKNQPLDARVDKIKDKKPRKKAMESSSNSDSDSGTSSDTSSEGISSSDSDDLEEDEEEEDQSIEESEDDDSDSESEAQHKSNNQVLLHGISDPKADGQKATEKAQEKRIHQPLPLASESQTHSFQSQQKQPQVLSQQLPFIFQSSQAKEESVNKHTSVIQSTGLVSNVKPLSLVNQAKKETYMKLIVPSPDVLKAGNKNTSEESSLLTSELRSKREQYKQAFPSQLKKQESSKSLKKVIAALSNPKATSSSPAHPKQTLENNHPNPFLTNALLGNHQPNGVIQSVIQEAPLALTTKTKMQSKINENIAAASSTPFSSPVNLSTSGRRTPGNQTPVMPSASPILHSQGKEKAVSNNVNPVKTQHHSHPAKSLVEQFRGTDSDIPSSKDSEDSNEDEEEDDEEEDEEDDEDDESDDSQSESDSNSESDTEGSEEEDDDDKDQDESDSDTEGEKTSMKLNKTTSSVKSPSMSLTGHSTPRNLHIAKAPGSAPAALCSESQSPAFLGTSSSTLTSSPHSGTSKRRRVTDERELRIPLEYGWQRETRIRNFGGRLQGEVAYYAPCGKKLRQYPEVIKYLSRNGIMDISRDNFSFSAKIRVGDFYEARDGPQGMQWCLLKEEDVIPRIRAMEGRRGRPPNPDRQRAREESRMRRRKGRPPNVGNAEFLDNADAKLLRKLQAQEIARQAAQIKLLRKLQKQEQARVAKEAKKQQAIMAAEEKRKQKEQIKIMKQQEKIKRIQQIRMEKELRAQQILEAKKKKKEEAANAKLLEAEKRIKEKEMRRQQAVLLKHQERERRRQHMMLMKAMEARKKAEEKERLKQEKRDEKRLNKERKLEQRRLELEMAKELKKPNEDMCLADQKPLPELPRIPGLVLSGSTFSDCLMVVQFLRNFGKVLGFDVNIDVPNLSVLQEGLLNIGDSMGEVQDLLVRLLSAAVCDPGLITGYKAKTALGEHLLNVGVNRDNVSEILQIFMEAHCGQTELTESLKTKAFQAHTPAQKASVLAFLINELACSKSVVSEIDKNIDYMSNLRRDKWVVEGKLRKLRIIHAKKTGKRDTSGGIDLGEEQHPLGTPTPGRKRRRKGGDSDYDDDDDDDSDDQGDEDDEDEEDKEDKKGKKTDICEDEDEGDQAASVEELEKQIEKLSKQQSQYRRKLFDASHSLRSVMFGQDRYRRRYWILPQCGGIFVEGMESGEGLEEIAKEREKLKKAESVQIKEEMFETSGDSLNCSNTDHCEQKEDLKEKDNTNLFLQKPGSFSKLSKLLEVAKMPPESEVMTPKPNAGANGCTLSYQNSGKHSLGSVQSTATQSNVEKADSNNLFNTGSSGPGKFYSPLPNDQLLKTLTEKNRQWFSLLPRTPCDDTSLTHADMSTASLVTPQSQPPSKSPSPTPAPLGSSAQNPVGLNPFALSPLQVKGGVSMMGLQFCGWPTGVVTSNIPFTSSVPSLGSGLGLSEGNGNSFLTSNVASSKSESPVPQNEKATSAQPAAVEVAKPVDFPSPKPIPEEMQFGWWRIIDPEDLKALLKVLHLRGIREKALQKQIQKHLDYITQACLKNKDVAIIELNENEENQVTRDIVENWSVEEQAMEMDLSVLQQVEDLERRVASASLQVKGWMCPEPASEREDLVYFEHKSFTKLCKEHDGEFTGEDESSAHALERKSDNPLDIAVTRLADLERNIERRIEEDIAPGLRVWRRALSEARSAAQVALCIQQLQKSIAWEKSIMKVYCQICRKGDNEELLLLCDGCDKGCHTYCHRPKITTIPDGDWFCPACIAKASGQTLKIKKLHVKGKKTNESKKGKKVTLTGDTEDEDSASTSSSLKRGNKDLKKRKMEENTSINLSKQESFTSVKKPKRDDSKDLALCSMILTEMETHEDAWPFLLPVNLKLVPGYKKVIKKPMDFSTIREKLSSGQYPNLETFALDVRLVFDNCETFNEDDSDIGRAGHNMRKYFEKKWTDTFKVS
#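 AlphaScreen luminescence quantifies BAZ2B engagement of H3K14Ac peptide; the protein and biotinylated peptide are both at 50 nM final, buffer PBS pH 7.4 with 0.01% Tween-20, all steps at room temperature.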
# Numbers without * were called inactive; ? = inconclusive; · = no result shown; [ ] = dose if it differs, or a comment. Unless noted, calls follow the shape of the dose curve; as a rule, active = well fitted curve in the direction sought with a large enough effect; inconclusive = small, poorly fitted or top-dose-only effect, or another doubt; inactive = no such curve, though single readings can be large; an effect the other way counts as inactive or inconclusive.
SMILES,G9a block,HP1b binding inh,JMJD2A Tudor inh,PLK1 PBD inh,PI5P4K alpha inh,BAZ2B block
Cc1cc(C)cc(NC(=O)CCn2cnc3ccccc3c2=O)c1,-10%[59 µM],7%[57 µM],-19%,·,·,-3%
Cc1cc(N2C(=O)C(O)=C(C(=O)c3ccc(C)o3)C2c2cccs2)no1 (stereo not drawn),?,2%,-28%,-9%,-15,-15%
N#C/C(=C\c1ccc(N2CCOCC2)o1)c1ccccc1,?,-14%,?,12%,·,40µM*
COC(=O)Nc1cc(C(=O)c2ccc(Cl)cc2Cl)c[nH]1,50µM*,-18%,?,-11%,-3,?
Cc1ccc(N=N/C(=C\O)C(=O)c2ccc(Cl)cc2)cc1,25µM*,?,-35%[11.4 µM],24µM*,-5,11µM*
CC(C)(C)OC(=O)N(Cc1ccccc1)Cc1ccccc1OCc1ccc(NC(=O)C2CCC2)cc1,·,58%,-10%,-6%,14,·
CCOc1ccc(CN2CCN(C(=O)c3cccc4ccccc34)CC2)cc1,14µM*,?,25µM*,-7%,-6,45µM*
CN(C)CCN=Cc1c(O)n(Cc2ccccc2)c(=O)c2ccccc12,56µM*,-6%,-22%,-3%,-2,-32%
COc1cc(/C=C2\N=C(c3ccccc3)NNC2=O)cc(OC)c1OC,25µM*,28%,-17%,-3%,-2,-21%
O=C1CCc2cc(S(=O)(=O)Nc3cccc4ccccc34)ccc2N1,·,·,-25%,·,·,·
Cc1ccc(S(=O)(=O)N2CCN(CCOc3cccc(C)c3)CC2)cc1,5%[2.33 µM],33%,-1%,-9%,0,3%
Cc1ccc(S(=O)(=O)c2nc(-c3cccs3)oc2SCC(=O)Nc2cc(C)cc(C)c2)cc1,?,8%,-24%,·,·,-15%
CCc1ccc(OC2=NS(=O)(=O)c3ccccc32)cc1,?,21%,-12%,12µM*,-4,?
COc1ccccc1C(=O)N/C(=C\c1ccc(Br)cc1)C(=O)NCC(=O)O,8%[59 µM],11%,-7%,-10%,12,7%
O=c1cc(N=Nc2ccc(Cl)cc2)[nH]c(=O)[nH]1,45µM*,23%,-7%,-36%,-1,2%
COc1ccc(Nc2nc(-c3cccs3)cs2)c(OC)c1,11µM*,50µM*,2.5µM*,-12%,9,32µM*
Cc1cc(=O)[nH]c(-n2ncc(C#N)c2N)n1,2.8µM*,13%,1.6µM*,2%,?,·
O=C(Cn1ccn(-c2ccc(F)c(F)c2)c(=O)c1=O)NCc1ccccc1,-1%[59 µM],23%,-11%,·,·,-2%
Nc1ccc(-c2cc(NC=O)c3ncc(-c4cccc(C(F)(F)F)c4)n3c2)cn1,·,·,·,-7%,-55*,·
Nc1n[nH]c(N)c1N=Nc1cccc(C(F)(F)F)c1,71µM*,-1%,?,6%,-2,40µM*
COC(=O)/C=C1/SC(=NC(=O)c2ccc(Cl)cc2)NC1=O,·,-14%,?,34µM*,-10,·
O=C(CNC(=O)c1ccc([N+](=O)[O-])cc1)OC(C(=O)Nc1cc(C(F)(F)F)ccc1Cl)c1ccccc1 (stereo not drawn),·,·,-22%,·,·,·
Cc1ccc(S(=O)(=O)N2CCOCC2)cc1NC(=O)CN(C)CC(=O)Nc1cccc(F)c1,·,·,·,-9%,-1,·
S=c1[nH]nc(-c2ccccc2)n1/N=C/C=C/c1ccco1,1.3µM*,-19%,20µM*,-5%,-15,?
O=C(NCc1ccco1)C1c2ccccc2Oc2ccccc21,?,1%,50µM*,-24%,-29,-9%
SMILES,G9a block,HP1b binding inh,JMJD2A Tudor inh,PLK1 PBD inh,PI5P4K alpha inh,BAZ2B block
O=C(/C(N=Nc1cccc(C(F)(F)F)c1)=C(/O)c1cccs1)C(F)(F)F,20µM*,?,50µM*,-23%,-17,?
COc1ccc(-c2ccc(SCC(=O)c3ccccc3)nn2)cc1OC,50µM*,18%,-21%,-4%,3,-18%
O=C(CNC(c1ccccc1)c1ccccc1)Nc1ccccc1-c1ccccc1,27%[59 µM],37%,-15%,-6%,-4,-4%
COC(=O)[C@]1(C)N[C@H](c2ccc(-c3ccc(Cl)c(Cl)c3)c(OC)c2)[C@@H]2C(=O)N(C)C(=O)[C@@H]21,?,-4%,89µM*,-22%,-3,-10%
O=C(Nc1ccc(C2=NCCN2)cc1)c1ccc(C(=O)Nc2ccc(C3=NCCN3)cc2)c([N+](=O)[O-])c1,40µM*,?,?,8%,-28,?
CCCCOc1ccc(C(=O)NCc2nnnn2-c2ccc(C)c(C)c2)cc1,4%[59 µM],22%[57 µM],-15%,·,·,2%
c1ccc(-c2oc3ncnc(NCCCn4ccnc4)c3c2-c2ccccc2)cc1,?,?,56µM*,6%,·,25µM*
COc1ccc(C(=O)Oc2ccc(C3NC(=O)c4c(sc5c4CCN(C)C5)N3)cc2OC)cc1 (stereo not drawn),26%[59 µM],?,56µM*,·,·,7%
COc1ccc(NC(=S)NCCc2ccccc2)c(OC)c1,-21%[59 µM],2%,-16%,-5%,·,-34%
CC=C1OC(n2cnc3c(N)ncnc32)C(O)C1O (stereo not drawn),·,·,·,-6%,-4,·
Cc1ccc(SCC(=O)Nc2ccc(N3CCOCC3)cc2)cc1,-27%,13%,-7%,-12%,-5,-20%
CCOc1nc2ccccc2cc1/C=C/C(=O)O,50µM*,51%,1%,-6%,-2,-1%
Cn1cccc1Cc1nnc(SCC(=O)Nc2ccccc2F)n1-c1ccc(F)cc1,45µM*,18%,-29%,-6%,0,?
Cc1nc(SCC(=O)Nc2cccnc2Cl)nc(C)c1C,40µM*,29%,-14%,-19%,-9,-38%
CCOc1ccc(-c2nc(-c3cccs3)c(CC(=O)O)s2)cc1OC,?,46%,-9%,-10%,-4,-21%
Cc1cnc(C(=O)OCC(=O)N=c2sccn2Cc2ccccc2Cl)cn1,4%,39%,-12%,-1%,-3,-19%
O=C(CBr)c1ccc([N+](=O)[O-])c(CS(=O)(=O)c2ccc(Cl)cc2)c1,7.1µM*,18%,?,-23%,-7,-38%
